# G9a inh = G9a (human) methyltransferase inhibition; Q96KQ7; G9a H3K9 monomethylation, AlphaScreen, 2 h; Potency, µM (highest dose often 102 µM), actives largely listed as inhibitors; 350,000 compounds, 8.8% hits; further: nearly all actives have a fitted effect of over 75% in size
#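 AlphaScreen read-out: biotin-H3K9 peptide (500 nM) methylation by 20 nM enzyme with 20 uM SAM, 2 h at room temperature after 15 min compound preincubation; anti-monomethyl H3K9 antibody plus donor/acceptor beads, 10 min dark.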
# L3MBTL1 block = blocks human L3MBTL1; 230,000 compounds, 0.66% hits; AlphaScreen L3MBTL1–H3K9me1 peptide binding; Potency, µM (top dose mostly 57.1 µM), most hits filed as inhibitors; further: nearly all actives have a fitted effect of over 60% in size
#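 Read-out is AlphaScreen signal from streptavidin donor and nickel chelate acceptor beads (10 ug/mL final each) bridging L3MBTL1 (50 nM) and biotinylated K9-monomethylated H3(1-15) peptide (75 nM), after 30 min compound exposure at room temperature.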
# Sfp inh = Sfp phosphopantetheinyl transferase inhibition; Potency, µM, hits mostly inhibitors; AID 1490; 310,000 compounds, 3.5% hits; Biochemical Sfp PPTase activity, qHTS;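 further: the enzyme is Sfp with the accession as filed and its product quenches rhodamine fluorescence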
#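 Fluorescence-quenching assay: 15 nM Sfp-PPTase preincubated 15 min at room temperature with compound, then 5 uM rhodamine-CoA and 12.5 uM BHQ-2-labelled YbbR peptide added. Fluorescence (ex 525/em 598 nm) read at start and after 30 min; difference gives rate.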
# HP1b binding inh = HP1-beta chromodomain-methylated histone interaction inhibition; AlphaScreen HP1-beta / biotin-H3K9me3 peptide binding; Potency, µM (highest dose often 114 µM), most hits filed as inhibitors; 390,000 compounds, 0.56% hits; AID 540317; further: nearly all actives have a fitted effect of over 70% in size
#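 Compound inhibition of the preformed complex between 50 nM HP1-beta and 50 nM biotinylated H3K9me3 peptide was read by AlphaScreen. Buffer was PBS pH 7.4 with 0.01% Tween-20. Incubations ran 30 min at room temperature, with 10 ug/mL donor/acceptor beads.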
# BAZ2B inh = blocks human BAZ2B; Q9UIF8; AlphaScreen BAZ2B-H3K14Ac peptide displacement; Potency, µM (highest dose often 114 µM), hits mostly inhibitors; 360,000 compounds, 4.4% hits; further: nearly all actives have a fitted effect of over 60% in size
#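 AlphaScreen luminescence quantifies BAZ2B engagement of H3K14Ac peptide; the protein and biotinylated peptide are both at 50 nM final, buffer PBS pH 7.4 with 0.01% Tween-20, all steps at room temperature.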
# JMJD2A Tudor = blocks the human JMJD2A Tudor domain | O75164 | AlphaScreen JMJD2A-Tudor / H3K4me3 peptide binding | Potency, µM (highest dose often 114 µM), actives largely listed as inhibitors | 390,000 compounds, 4.4% hits; further: nearly all actives have a fitted effect of over 50% in size
# Hits are given with their value; 0 = inactive; ? = inconclusive; - = no result shown; [ ] = remark or other dose. Compounds with a hit are over-represented: about 12% of the library has one in this group of screens. The call rests on the fitted dose curve; in most records, active means well fitted curve in the direction sought with a large enough effect; inconclusive means small, poorly fitted or top-dose-only effect, or another doubt; inactive means no such curve, though single readings can be large; an effect the other way counts as inactive or inconclusive.
SMILES,G9a inh,L3MBTL1 block,Sfp inh,HP1b binding inh,BAZ2B inh,JMJD2A Tudor
COc1ccccc1-n1c(-c2ccccc2)c[nH]c1=S,0.89µM,0,10µM,0,?,?
Cc1noc(C)c1-c1cc(N(C)C)ncn1,-,-,0,-,-,-
O=C(/C=C/c1ccc[nH]1)c1ccc(F)cc1,0,0,0,0,0,0
N#Cc1c(NC(=O)C2CC2)sc2c1CCCCC2,89µM,0,?,0,0,0
Cc1c(NC2=C(Cl)C(=O)N(c3ccccc3Cl)C2=O)c(=O)n(-c2ccccc2)n1C,40µM,?,50µM,0,0,?
COc1cc(/C=C2/S/C(=N/S(=O)(=O)c3ccccc3)NC2=O)c([N+](=O)[O-])cc1OC,0[12.7 µM],-,79µM,0,71µM,0
CC(=O)c1cc(-c2ccccc2)n(CC(=O)NC(C)(C)C)c1C,0,-,0,0,50.1µM,0
CC(C)(C)CC(=O)NCC(c1ccc2c(c1)OCO2)N1CCN(c2ccccc2)CC1 (stereo not given),0,-,-,0,0,0
O=[N+]([O-])c1ccccc1N/N=C\c1ccccc1Cl,0,0,0,0,0,0
Cc1ccc(CN2CCN(CC3CC4C=CC3C4)CC2)cc1 (stereo not given),?,-,?,?,28.2µM,5.62µM
CC1=C(C(=O)Nc2ccc(Cl)cc2)C(c2ccc(C(F)(F)F)cc2)n2nnnc2N1 (stereo not given),0,-,-,0,0,0
COc1ccc2nc(SCC(=O)NCc3ccccc3)[nH]c2c1,0,0,0,0,0,0
CCN1CCN(c2ccc(S(=O)(=O)N3CCCCC3)cc2NC(=O)/C=C/c2ccc(OC)c(OC)c2)CC1,22µM,0,-,0,?,0
COc1cc2cnc(-c3ccccc3)c(-c3cccc(C(F)(F)F)c3)c2cc1OC,0[0.501 µM],0,-,0,56.2µM,0
CCC(CC)C(=O)N1CCc2cc(OC)c(OC)cc2C1COc1ccc2c(C)cc(=O)oc2c1 (stereo not given),0,-,-,0,0,0
O=C(c1ccccc1)N1CCN(C2C3CC4CC(C3)CC2C4)CC1 (stereo not given),0,-,0,0,0,0
CC1(CCc2ccccc2)NC(=O)N(CC(=O)O)C1=O (stereo not given),0[12.7 µM],-,0,0,0,0[11.4 µM]
COc1ccc(OC)c(NC(=O)c2c(NC(=O)CCC(=O)O)sc3c2CCCCC3)c1,45µM,0,50µM,0,0,?
CC(C)OC(=O)C(C)Nc1n[nH]c(=S)[nH]c1=O (stereo not given),45µM,0,0,0,0,0
COc1ccc([C@]23Cc4ccccc4C(O2)C2=C(CC4(CCCCC4)OC2=O)O3)cc1,0[2.33 µM],-,0,-,0[22.9 µM],-
Cc1ccc(C(=O)n2c(=S)nc3ccccn32)cc1,25µM,-,?,-,0,-
CCCC(=O)C1=C(c2ccc(C)c(C)c2)N(C(=O)CCC)n2c(CC)nnc2S1,0,-,-,0,0,0
CCCSc1nnc(-c2cccc(S(=O)(=O)N(C)C)c2)n1-c1cc(OC)ccc1OC,0,0,0,0,0,0
NC(=O)c1c(NC(=O)CN2CCOCC2)sc2c1CCC2,25.1µM,0,0,0,-,0
O=C(Nc1ccccc1C(=O)N1CCN(c2cccc(Cl)c2)CC1)C1=CSCCO1,0,-,0,0,70.8µM,0
SMILES,G9a inh,L3MBTL1 block,Sfp inh,HP1b binding inh,BAZ2B inh,JMJD2A Tudor
CCOc1ccc(N(CC)S(=O)(=O)N2CCCC(C(=O)NCc3ccccc3Cl)C2)cc1 (stereo not given),0,-,-,0,0,0
CCC(=O)NC(=S)Nc1ccc(NC(=O)c2ccc(C)c([N+](=O)[O-])c2)cc1,7.9µM,0,0,0,0,0
Cc1ccc(/C=N/n2c(-c3ccc(Cl)cc3)n[nH]c2=S)s1,?,-,0,0,0,?
CC(C)CC(OC(=O)c1cccs1)C(=O)NCc1ccco1 (stereo not given),13µM,0,?,0,0,0
Cc1ccc(NS(=O)(=O)c2cc3c(cc2N(C)C)CCC(=O)N3)cc1C,-,-,-,-,-,0
O=C(NC1=NCCS1)C1CCN(S(=O)(=O)c2cc([N+](=O)[O-])ccc2Cl)CC1,-,0,-,?,-,?
Cc1cc2c(=O)c(C(=O)c3ccncc3)cn(CC(=O)Nc3cccc(C)c3C)c2cc1C,0,-,-,0,0,0
CN1CCN(C(=O)C(=O)Nc2c3c(nn2-c2cccc(Cl)c2)CSC3)CC1,0,-,-,0,0,0
CC1CC(=O)c2c(cc3c(-c4c(O)cc(O)c5c(O)c6c(cc45)OC(C)CC6=O)c(O)cc(O)c3c2O)O1 (stereo not given),?,0.631µM,0,?,39.8µM,44.7µM
NC(=O)N/N=C\c1cc(Br)ccc1O,0,0,0,0,0,0
C=CCc1cc(Cl)ccc1OCCOCCNC(C)(C)C,25µM,0,0,0,50µM,14µM
CC(C)(C)C(=O)Nc1cc(-c2cccc(Br)c2)nn1-c1ccccc1,0,-,-,0,0,0
CCc1ccc(C2c3c(-c4ccccc4O)n[nH]c3C(=O)N2Cc2cccnc2)cc1 (stereo not given),0,-,-,0,0,0
Nc1c(C(=O)NCc2ccco2)sc2nc3c(cc12)C(=O)CCC3,?,31.6µM,0,0,?,56.2µM
COC(=O)N/N=C/c1ccc(OC(=O)/C=C/c2ccco2)cc1,-,0,0,0,70.8µM,?
